Of roughly 7,900 targets only a part is listed; those with a hit were picked by preference. About 0.6% of all pairs of compound and target were hits. Values without a mark were called inactive.
Tests used:
Test in all cases: log2 fold change, soluble protein after heating vs DMSO (PISA); higher = thermal stabilisation; K562 cells, 10 uM, 30 min; active = over 0.2 and 3.5 SD of the protein, either way, in both replicates (recomputed)
[1] = compound: CS(=O)(=O)c1ccc(-c2cnc(N)c(C(=O)Nc3ccccc3)n2)cc1
Procedure, shortened: (§1)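 Soluble protein was defined as the supernatant after 21,000xg for 90 min. It came from K562 cells at 2×10^6 cells/mL given 10 μM compound for 30 min, heated in aliquots for 3 min across 48°C-58°C, pooled, and extracted in PBS with 0.5% NP-40 at 4°C, and was quantified by TMTpro 16plex LC-MS/MS with equalised channel sums. Thermal stability against control samples, from duplicates, is reported as log2 fold change.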

[2] = compound: C[C@@H](Oc1cc(-c2cnn(C3CCNCC3)c2)cnc1N)c1c(Cl)ccc(F)c1Cl [crizotinib]
Procedure, shortened: as §1

[3] = compound: C[C@@H]1COCCN1C2=NC(=NC(=C2)C3(CC3)S(=O)(=O)C)C4=C5C=CNC5=CC=C4
Procedure, shortened: as §1

[4] = compound: C[C@H](C1=CC=C(C=C1)C(=O)NC2=C3C=CNC3=NC=C2)N
Procedure, shortened: as §1

[5] = compound: C[C@H](Nc1ncnc2nc[nH]c12)c1cc2cccc(Cl)c2c(=O)n1-c1ccccc1 [duvelisib]
Procedure, shortened: as §1

[6] = compound: Cc1cc(Nc2cc(CN3CCOCC3)c3nc(C)c(Cc4ccc(Cl)cc4F)n3n2)n[nH]1 [gandotinib]
Procedure, shortened: as §1

[7] = compound: Cc1cc(Nc2cc(N3CCN(C)CC3)nc(Sc3ccc(NC(=O)C4CC4)cc3)n2)n[nH]1 [tozasertib]
Procedure, shortened: as §1

[8] = compound: Cc1cc(SCc2sc(-c3ccc(C(F)(F)F)cc3)nc2C)ccc1OCC(=O)O
Procedure, shortened: as §1

[9] = compound: Cc1ccc(-n2nc(C(C)(C)C)cc2NC(=O)Nc2ccc(OCCN3CCOCC3)c3ccccc23)cc1 [doramapimod]
Procedure, shortened: as §1

[10] = compound: Cc1ccc(C(=O)N(CCCN)[C@@H](c2nc3cc(Cl)ccc3c(=O)n2Cc2ccccc2)C(C)C)cc1 [ispinesib]
Procedure, shortened: as §1

[11] = compound: Cc1ccc(NC(=O)c2ccc(CN3CC[C@H](N(C)C)C3)c(C(F)(F)F)c2)cc1Nc1nccc(-c2cncnc2)n1 [bafetinib]
Procedure, shortened: as §1

[12] = compound: Cc1cccc(CC(=O)N2CCc3c2ccc(-c2cn(C)c4ncnc(N)c24)c3F)n1
Procedure, shortened: as §1

[13] = compound: Cc1cn(-c2cc(NC(=O)c3ccc(C)c(Nc4nccc(-c5cccnc5)n4)c3)cc(C(F)(F)F)c2)cn1 [nilotinib]
Procedure, shortened: as §1

[14] = compound: Cc1nc(Nc2n[nH]c3c2CN(C(=O)N[C@H](CN(C)C)c2ccccc2)C3(C)C)c2sccc2n1
Procedure, shortened: as §1

[15] = compound: Cc1nc(Nc2ncc(C(=O)Nc3c(C)cccc3Cl)s2)cc(N2CCN(CCO)CC2)n1 [dasatinib]
Procedure, shortened: as §1

[16] = compound: Cc1ncc(-c2ccnc(Nc3ccc(S(C)(=O)=O)cc3)n2)n1C(C)C
Procedure, shortened: as §1

[17] = compound: Cn1cc(-c2ccc3c(c2)CCN3C(=O)Cc2cccc(C(F)(F)F)c2)c2c(N)ncnc21
Procedure, shortened: as §1

[18] = compound: Cn1cc(-c2ccc3nnc(C(F)(F)c4ccc5ncccc5c4)n3n2)cn1
Procedure, shortened: as §1

[19] = compound: Cn1cncc1[C@@](N)(c1ccc(Cl)cc1)c1ccc2c(c1)c(-c1cccc(Cl)c1)cc(=O)n2C [tipifarnib]
Procedure, shortened: as §1

[20] = compound: FC(F)(F)c1ccc(/C=C/c2nc(COc3ccc(CCCCn4ccnn4)cc3)co2)cc1 [mubritinib]
Procedure, shortened: as §1

Chain of UniProt Q15287 (Q15287 whole entry, looked up): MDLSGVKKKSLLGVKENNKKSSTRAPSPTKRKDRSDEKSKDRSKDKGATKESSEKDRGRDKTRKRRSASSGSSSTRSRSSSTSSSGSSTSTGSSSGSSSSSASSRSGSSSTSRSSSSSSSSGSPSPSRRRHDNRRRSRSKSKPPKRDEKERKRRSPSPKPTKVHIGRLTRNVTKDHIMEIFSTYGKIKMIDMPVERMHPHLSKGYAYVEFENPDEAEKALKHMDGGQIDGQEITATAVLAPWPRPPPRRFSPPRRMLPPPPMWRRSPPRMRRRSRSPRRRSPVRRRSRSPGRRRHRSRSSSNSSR
Chain of UniProt Q9H2X9 (Q9H2X9 whole entry, looked up): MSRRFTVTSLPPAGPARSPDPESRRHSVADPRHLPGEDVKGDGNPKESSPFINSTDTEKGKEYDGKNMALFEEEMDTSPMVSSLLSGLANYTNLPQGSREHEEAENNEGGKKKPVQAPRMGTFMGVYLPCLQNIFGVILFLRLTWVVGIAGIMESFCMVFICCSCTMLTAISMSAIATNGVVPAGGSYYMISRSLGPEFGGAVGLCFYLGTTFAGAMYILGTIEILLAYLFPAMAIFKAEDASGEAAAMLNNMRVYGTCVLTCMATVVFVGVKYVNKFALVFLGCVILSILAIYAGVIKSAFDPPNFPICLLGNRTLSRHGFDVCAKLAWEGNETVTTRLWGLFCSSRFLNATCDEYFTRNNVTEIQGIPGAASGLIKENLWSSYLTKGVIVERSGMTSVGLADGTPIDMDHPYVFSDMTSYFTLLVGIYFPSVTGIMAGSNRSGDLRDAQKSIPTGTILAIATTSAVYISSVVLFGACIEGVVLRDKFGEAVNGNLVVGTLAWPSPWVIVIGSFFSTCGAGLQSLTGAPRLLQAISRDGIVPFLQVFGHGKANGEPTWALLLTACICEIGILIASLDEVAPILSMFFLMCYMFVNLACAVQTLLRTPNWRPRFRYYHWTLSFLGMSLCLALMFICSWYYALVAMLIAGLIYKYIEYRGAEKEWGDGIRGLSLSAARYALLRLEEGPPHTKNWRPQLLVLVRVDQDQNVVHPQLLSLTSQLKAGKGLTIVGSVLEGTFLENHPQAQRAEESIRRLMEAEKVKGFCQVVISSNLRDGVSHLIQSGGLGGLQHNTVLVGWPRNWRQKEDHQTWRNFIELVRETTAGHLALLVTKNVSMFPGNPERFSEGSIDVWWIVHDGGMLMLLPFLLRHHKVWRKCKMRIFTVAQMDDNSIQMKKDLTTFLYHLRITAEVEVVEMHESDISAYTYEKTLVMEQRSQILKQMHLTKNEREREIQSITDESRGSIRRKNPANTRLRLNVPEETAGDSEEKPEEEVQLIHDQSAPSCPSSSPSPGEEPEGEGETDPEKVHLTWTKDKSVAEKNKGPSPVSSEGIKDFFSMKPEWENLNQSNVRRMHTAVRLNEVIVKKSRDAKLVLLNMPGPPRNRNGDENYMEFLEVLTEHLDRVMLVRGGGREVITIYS
Chain of UniProt Q8N122 (Q8N122 whole entry, looked up): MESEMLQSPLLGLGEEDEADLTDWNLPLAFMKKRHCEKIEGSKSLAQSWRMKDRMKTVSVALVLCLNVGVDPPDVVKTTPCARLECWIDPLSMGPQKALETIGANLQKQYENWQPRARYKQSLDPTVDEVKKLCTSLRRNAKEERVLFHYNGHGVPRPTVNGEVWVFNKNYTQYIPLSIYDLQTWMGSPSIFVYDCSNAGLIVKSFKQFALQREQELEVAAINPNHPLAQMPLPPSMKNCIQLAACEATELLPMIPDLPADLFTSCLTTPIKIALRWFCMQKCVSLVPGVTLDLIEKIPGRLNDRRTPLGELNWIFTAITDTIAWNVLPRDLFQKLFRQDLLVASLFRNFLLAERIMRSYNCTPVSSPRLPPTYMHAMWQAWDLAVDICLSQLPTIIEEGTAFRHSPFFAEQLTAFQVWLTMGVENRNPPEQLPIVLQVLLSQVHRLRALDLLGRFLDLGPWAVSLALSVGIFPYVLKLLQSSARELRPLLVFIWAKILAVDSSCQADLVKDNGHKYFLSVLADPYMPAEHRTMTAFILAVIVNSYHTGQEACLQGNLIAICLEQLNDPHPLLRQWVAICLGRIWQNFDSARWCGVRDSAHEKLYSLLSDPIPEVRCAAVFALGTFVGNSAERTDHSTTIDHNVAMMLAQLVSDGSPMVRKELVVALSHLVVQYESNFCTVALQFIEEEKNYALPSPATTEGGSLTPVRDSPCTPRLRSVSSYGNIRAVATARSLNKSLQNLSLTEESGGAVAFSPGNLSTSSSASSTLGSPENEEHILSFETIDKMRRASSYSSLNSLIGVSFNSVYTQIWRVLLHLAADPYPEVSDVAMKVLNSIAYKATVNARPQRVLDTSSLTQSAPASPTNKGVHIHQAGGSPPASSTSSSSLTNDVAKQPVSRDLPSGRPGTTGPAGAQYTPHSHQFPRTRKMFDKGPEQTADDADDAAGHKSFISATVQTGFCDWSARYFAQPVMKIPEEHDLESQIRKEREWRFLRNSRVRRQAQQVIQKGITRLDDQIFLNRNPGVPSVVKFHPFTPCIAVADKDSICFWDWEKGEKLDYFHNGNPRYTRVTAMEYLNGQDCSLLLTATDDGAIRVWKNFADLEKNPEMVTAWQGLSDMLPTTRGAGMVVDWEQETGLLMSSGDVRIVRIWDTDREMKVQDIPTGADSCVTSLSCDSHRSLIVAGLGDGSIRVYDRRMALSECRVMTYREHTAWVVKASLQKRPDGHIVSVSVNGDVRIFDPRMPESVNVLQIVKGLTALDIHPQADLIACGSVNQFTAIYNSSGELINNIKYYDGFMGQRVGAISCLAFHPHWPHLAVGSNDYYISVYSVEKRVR
Chain of UniProt O43819 (O43819 whole entry, looked up): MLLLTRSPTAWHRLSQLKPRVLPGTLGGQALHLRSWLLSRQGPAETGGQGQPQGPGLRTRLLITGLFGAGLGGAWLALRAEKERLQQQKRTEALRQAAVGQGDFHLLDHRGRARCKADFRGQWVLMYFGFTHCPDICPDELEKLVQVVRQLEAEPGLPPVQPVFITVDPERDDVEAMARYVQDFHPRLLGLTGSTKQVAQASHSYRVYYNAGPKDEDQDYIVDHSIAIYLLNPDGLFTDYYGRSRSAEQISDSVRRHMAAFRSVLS
Chain of UniProt Q13796 (Q13796 whole entry, looked up): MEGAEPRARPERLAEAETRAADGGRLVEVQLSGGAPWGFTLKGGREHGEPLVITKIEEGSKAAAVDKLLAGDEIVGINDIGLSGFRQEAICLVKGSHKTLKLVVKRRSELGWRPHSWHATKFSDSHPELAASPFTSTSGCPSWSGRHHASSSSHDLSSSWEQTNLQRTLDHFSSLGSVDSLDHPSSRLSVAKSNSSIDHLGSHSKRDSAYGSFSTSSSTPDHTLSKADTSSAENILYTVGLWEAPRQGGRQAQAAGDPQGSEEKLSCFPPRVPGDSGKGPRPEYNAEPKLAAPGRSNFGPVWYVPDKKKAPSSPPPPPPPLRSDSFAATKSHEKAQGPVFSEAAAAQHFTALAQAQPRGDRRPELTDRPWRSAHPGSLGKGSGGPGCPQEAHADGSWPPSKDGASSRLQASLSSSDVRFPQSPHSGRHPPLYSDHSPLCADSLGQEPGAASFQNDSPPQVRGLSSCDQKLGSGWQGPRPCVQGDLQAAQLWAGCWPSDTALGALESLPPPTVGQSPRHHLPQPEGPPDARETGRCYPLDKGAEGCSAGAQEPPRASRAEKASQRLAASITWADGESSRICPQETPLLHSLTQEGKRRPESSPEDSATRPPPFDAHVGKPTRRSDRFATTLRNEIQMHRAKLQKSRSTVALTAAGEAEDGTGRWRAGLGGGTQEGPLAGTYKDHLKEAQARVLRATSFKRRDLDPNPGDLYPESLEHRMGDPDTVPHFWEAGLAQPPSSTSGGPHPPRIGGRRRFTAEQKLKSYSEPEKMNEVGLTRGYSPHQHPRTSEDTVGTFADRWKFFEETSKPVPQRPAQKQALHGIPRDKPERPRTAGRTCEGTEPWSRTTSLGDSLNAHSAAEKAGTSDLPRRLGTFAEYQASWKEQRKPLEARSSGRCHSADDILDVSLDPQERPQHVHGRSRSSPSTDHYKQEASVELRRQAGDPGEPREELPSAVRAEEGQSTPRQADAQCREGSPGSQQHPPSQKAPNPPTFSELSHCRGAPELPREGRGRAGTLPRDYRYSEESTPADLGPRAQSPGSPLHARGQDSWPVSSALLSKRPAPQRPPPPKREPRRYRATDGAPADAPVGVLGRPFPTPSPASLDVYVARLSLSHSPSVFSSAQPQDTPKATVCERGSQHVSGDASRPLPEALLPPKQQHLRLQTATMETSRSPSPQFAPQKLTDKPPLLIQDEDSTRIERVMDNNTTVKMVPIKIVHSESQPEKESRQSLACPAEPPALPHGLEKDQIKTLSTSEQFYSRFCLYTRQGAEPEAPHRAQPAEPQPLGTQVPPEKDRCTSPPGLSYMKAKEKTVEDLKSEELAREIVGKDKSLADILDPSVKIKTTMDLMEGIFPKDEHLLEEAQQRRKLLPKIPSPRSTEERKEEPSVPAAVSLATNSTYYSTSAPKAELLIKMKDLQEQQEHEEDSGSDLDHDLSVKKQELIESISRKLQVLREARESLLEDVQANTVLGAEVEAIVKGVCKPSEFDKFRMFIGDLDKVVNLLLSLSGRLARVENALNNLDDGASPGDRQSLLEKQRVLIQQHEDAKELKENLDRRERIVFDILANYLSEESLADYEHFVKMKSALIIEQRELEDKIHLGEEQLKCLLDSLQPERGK
Chain of UniProt Q99643 (Q99643 whole entry, looked up): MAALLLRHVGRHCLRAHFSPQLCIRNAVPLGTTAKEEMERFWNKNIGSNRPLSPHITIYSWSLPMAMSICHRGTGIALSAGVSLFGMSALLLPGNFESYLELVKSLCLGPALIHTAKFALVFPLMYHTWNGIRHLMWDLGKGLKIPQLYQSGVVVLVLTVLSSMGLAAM
Chain of UniProt Q86UA6 (Q86UA6 whole entry, looked up): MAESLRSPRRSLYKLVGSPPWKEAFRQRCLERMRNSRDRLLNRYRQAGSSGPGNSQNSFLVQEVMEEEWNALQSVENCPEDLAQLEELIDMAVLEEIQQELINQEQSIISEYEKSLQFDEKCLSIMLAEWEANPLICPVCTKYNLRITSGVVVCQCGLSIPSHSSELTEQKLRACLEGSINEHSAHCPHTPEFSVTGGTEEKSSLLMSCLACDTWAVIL

| Target | log2 fold change [1] | log2 fold change [2] | log2 fold change [3] | log2 fold change [4] | log2 fold change [5] | log2 fold change [6] | log2 fold change [7] | log2 fold change [8] | log2 fold change [9] | log2 fold change [10] | log2 fold change [11] | log2 fold change [12] | log2 fold change [13] | log2 fold change [14] | log2 fold change [15] | log2 fold change [16] | log2 fold change [17] | log2 fold change [18] | log2 fold change [19] | log2 fold change [20] |
| --- | --- | --- | --- | --- | --- | --- | --- | --- | --- | --- | --- | --- | --- | --- | --- | --- | --- | --- | --- | --- |
| RPTOR (UniProt Q8N122) | 0.012 | -0.188 | -0.031 | 0.033 | 0.045 | -0.115 | 0 | 0.01 | -0.009 | -0.114 | -0.005 | 0.034 | -0.085 | -0.103 | -0.103 | -0.045 | -0.107 | 0.009 | -0.062 | 0.033 |
| SLC12A5 (UniProt Q9H2X9) | 0.089 | 0.001 | 0.028 | 0.027 | -0.07 |  | -0.039 | 0.083 | 0.234 |  | 0.009 |  |  |  | -0.034 |  | 0.002 |  | 0.117 | -0.001 |
| SHROOM2 (UniProt Q13796) | 0.093 | 0.005 | 0.013 | -0.099 | 0.059 | 0.397 | -0.195 | -0.233 | 0.008 |  | -0.091 | -0.02 | 0.082 | 0.011 | 0.166 | -0.043 | 0.163 |  | -0.022 | 0.258 |
| SCO2 (UniProt O43819) | 0.062 | -0.106 | 0.05 | -0.016 | 0.14 | 0.026 | 0 | 0.061 | -0.031 | -0.134 | -0.058 | -0.014 |  |  | -0.042 |  | 0.107 | 0.039 | 0.014 | -0.035 |
| RPAIN isoform 8 (UniProt Q86UA6) | -0.024 | 0.144 | 0.385 | -0.039 | 0.123 |  | 0.07 | 0.078 | -0.04 | -0.155 | -0.064 |  |  |  | -0.043 |  | -0.022 | -0.142 | -0.042 |  |
| RELA (UniProt Q04206) | 0.03 | 0.036 | 0.005 | -0.029 | 0.018 | -0.086 | 0.059 | 0.055 |  | 0.017 | -0.04 | 0.006 | -0.023 | -0.295 (active) |  | -0.031 | 0.04 | -0.047 | -0.04 | 0.044 |
| RPS25 (UniProt P62851) | -0.101 | -0.041 | -0.286 | 0.239 | -0.083 | 0.239 | 0.028 | 0.032 | 0.178 | -0.148 | 0.259 | -0.007 | 0.015 | 0.174 | 0.07 | -0.032 | -0.177 | -0.077 | 0.062 | -0.068 |
| SDHC (UniProt Q99643) | -0.304 | 0.08 | 0.457 (active) | -0.045 | 0.155 | -0.023 | 0.042 | -0.111 | -0.086 | 0.047 | 0 | -0.127 | 0.007 | 0.068 | 0.028 | -0.056 | -0.011 | -0.024 | 0.211 | 0.02 |
| RNPS1 (UniProt Q15287) | 0.018 | -0.109 | 0.114 | -0.019 | -0.091 | 0.089 | 0.108 | -0.028 | -0.104 | 0.042 | -0.073 | -0.032 | -0.035 | -0.62 (active) | -0.007 | -0.12 | -0.037 | 0.011 | -0.084 | 0.003 |

From the supplement of paper PMC10849652
